Values joined by “and” are separate entries in the source; they are usually repeats but may differ in a detail not shown here. Equal entries are not always repeated. Records with an inconclusive call do not appear. A call without a number means that no potency is given here. Active and inactive are the calls of the source. Unless noted, calls come from the whole dose curve.
Tests used:
[1] = biological target: Glucocorticoid receptor (Homo sapiens) (UniProt P04150); assay: qHTS assay for small molecule agonists of glucocorticoid receptor signaling (AID 588532; active = well fitted curve in the direction sought with a large enough effect in the signal ratio, with a control signal flat; the % refers to the signal ratio); details: HeLa MMTV-bla, beta-lactamase ratio, agonist, 18 h; stronger effect = higher value; percent of dexamethasone control, DMSO zero
Sequence of Glucocorticoid receptor (Homo sapiens) (P04150 whole entry, looked up): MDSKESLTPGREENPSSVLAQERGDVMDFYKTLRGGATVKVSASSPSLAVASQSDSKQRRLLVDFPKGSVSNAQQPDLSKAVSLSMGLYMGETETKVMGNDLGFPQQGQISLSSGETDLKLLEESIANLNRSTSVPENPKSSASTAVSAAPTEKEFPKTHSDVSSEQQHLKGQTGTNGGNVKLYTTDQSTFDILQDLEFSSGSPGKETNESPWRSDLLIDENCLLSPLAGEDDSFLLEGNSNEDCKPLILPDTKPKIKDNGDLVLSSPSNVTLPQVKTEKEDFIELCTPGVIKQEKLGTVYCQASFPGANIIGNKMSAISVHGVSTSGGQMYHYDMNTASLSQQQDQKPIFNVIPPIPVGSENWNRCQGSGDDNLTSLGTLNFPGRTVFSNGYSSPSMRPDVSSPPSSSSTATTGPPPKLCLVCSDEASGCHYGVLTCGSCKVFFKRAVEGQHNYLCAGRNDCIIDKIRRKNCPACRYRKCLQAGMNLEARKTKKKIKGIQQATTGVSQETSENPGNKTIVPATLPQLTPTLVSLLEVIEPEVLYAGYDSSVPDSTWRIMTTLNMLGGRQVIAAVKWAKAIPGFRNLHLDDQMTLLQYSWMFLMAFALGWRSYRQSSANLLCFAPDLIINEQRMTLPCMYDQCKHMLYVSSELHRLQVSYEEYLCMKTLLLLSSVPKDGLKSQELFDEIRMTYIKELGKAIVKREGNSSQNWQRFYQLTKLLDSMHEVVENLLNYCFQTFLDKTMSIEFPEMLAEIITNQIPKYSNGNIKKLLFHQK
Method in brief: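 Cells were plated and rested 3-5 h at 37 C, compounds were added in titration and incubated 18 h, then CCF4 substrate was loaded for 2 h at RT before reading blue/green fluorescence. EC50 came from Hill-equation fitting.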

[2] = biological target: Peroxisome proliferator-activated receptor delta (Homo sapiens) (UniProt Q03181); assay: qHTS assay for small molecule agonists of peroxisome proliferator-activated receptor delta signaling (AID 588534); details: HEK293T PPARdelta-UAS-bla, beta-lactamase ratio, 18 h; series mostly up to 76.7 µM
Sequence of Peroxisome proliferator-activated receptor delta (Homo sapiens) (Q03181 whole entry, looked up): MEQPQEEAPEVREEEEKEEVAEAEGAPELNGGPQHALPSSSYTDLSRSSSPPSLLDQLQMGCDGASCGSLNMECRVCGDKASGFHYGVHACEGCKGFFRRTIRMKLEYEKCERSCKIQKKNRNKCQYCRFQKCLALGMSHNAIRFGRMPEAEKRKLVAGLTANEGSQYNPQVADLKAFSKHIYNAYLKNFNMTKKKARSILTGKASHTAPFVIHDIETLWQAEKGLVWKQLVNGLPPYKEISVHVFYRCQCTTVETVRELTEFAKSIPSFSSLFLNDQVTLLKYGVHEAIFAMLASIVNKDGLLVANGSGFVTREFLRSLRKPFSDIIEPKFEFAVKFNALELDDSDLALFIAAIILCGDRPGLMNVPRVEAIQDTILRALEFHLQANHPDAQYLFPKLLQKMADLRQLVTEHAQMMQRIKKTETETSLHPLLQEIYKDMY
Method in brief: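 Agonist-mode qHTS; reporter cells, 5 hrs 37 C pre-incubation; compound titration, 18 hrs 37 C; CCF4 dye, 2 hrs RT; fluorescence read. EC50/efficacy via Hill fit.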

[3] = qHTS assay for small molecule antagonists of peroxisome proliferator-activated receptor delta signaling (AID 588535; active = well fitted inhibition curve with a large enough effect in the signal ratio, with a control signal flat, not every such curve was filed as active; the % refers to the signal ratio;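 for max response: cells co-treated with a PPAR-delta agonist as stimulator during compound exposure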); details: HEK293T PPARd-UAS-bla, beta-lactamase FRET ratio, 18 h; 460 nm channel
Method in brief: (§1)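 Fluorescence from CCF4-loaded GeneBLAzer PPAR-delta-UAS-bla HEK293T cells (2 hrs RT loading) quantified reporter inhibition after an 18 hr, 37 C compound exposure across a titration.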

[4] = biological target: Peroxisome proliferator-activated receptor delta (Homo sapiens) (UniProt Q03181); assay: as above; details: HEK293T PPARd-UAS-bla, beta-lactamase FRET ratio, 18 h; series mostly up to 76.7 µM
Method in brief: as §1

[5] = biological target: Peroxisome proliferator-activated receptor gamma (Homo sapiens) (UniProt P37231); assay: qHTS assay for small molecule agonists of peroxisome proliferator-activated receptor gamma signaling (AID 588536; active = well fitted curve in the direction sought with a large enough effect in the signal ratio, with a control signal flat, not every such curve was filed as active; the % refers to the signal ratio); details: HEK293 PPARg-UAS-bla, beta-lactamase ratio, 16 h, percent of rosiglitazone response, DMSO as zero; series mostly up to 76.7 µM
Sequence of Peroxisome proliferator-activated receptor gamma (Homo sapiens) (P37231 whole entry, looked up): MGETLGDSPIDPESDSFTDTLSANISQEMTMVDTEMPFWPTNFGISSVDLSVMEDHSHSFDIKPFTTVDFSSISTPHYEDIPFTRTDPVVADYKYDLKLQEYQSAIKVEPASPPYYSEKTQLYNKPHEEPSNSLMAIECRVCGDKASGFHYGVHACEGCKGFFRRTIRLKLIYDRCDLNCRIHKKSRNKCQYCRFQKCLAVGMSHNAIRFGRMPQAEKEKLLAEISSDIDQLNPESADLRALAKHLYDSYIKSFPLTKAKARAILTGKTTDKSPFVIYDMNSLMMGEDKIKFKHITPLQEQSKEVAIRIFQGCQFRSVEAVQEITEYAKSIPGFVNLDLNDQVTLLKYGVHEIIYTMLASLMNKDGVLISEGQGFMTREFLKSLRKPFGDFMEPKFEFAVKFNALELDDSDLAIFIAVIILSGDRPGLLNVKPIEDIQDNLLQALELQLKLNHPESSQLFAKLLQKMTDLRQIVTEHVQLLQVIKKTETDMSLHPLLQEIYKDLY
Method in brief: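 Beta-lactamase reporter read-out: CCF4 fluorescence (ex 405, em 460/530 nm) after 2 h at RT. HEK293 GeneBLAzer cells were treated for 16 h at 37 C. Hill fits gave EC50 and efficacy versus 2 uM rosiglitazone (100%) and DMSO (0%).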

[6] = biological target: Bile acid receptor (Homo sapiens) (UniProt Q96RI1); assay: qHTS assay for small molecule agonists of farnesoid X receptor signaling (AID 588527); details: HEK293T FXR-UAS-bla, beta-lactamase ratio, 16 h; stronger effect = higher value
Sequence of Bile acid receptor (Homo sapiens) (Q96RI1 whole entry, looked up): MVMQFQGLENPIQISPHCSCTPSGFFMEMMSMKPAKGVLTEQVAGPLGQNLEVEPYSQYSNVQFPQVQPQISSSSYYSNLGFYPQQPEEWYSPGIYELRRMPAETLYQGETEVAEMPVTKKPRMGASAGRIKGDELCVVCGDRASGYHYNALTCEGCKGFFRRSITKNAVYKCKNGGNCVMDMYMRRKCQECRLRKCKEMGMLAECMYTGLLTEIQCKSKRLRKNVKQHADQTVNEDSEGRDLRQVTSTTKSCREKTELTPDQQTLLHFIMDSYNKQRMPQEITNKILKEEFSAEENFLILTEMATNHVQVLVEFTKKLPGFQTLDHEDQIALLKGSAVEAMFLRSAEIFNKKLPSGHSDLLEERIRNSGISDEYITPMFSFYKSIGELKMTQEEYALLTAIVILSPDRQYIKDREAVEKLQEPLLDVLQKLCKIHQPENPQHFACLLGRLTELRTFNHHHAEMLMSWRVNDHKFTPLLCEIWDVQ
Method in brief: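 Read-out: beta-lactamase reporter fluorescence with CCF4 substrate in GeneBLAzer FXR-UAS-bla HEK293T cells, after 16 h compound exposure at 37 C. Response scaled between DMSO basal (0%) and chenodeoxycholic acid at 100 uM (100%).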

[7] = biological target: Glucocorticoid receptor (Homo sapiens) (UniProt P04150); assay: qHTS assay for small molecule antagonists of glucocorticoid receptor signaling (AID 588533; active = well fitted inhibition curve with a large enough effect in the signal ratio, with a control signal flat, not every such curve was filed as active; the % refers to the signal ratio;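 note: cells stimulated with 2 nM dexamethasone as agonist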); details: HeLa MMTV-bla, GRE beta-lactamase ratio, antagonist mode, 18 h; series mostly up to 76.8 µM
Method in brief: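 Antagonist-mode qHTS: compound titrations added to GRE-bla HeLa cells, then dexamethasone 2 nM final; 18 h, 37 C. CCF4 FRET fluorescence normalized to dexamethasone and DMSO; IC50 from Hill fit.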

## O=[N+]([O-])c1cc([N+](=O)[O-])c2ccccc2c1
[1]
  activation: -0.539% (inactive)
[2]
  outcome: inactive
[3]
  max response: 44.3%
[4]
  Potency: inactive
[5]
  outcome: inactive

## CC(C)(c1ccc(O)cc1)c1ccc(O)cc1
[2]
  outcome: inactive

## CC(C)(C)c1ccc(O)c(O)c1
[6]
  activation: 9.58% (inactive) and -7.97% (inactive)
[2]
  outcome: inactive

## CC1=NN(c2ccccc2)C(=O)C1
[6]
  activation: -5.46% (inactive) and -0.633% (inactive)
[2]
  outcome: inactive

## O=C1NS(=O)(=O)c2ccccc21
[2]
  outcome: inactive

## O=C(O)c1cc(Oc2ccc(C(F)(F)F)cc2Cl)ccc1[N+](=O)[O-]
[7]
  Potency: inactive
[5]
  outcome: inactive

## Nc1nc2ccc([N+](=O)[O-])cc2s1
[2]
  outcome: inactive

## CCCCCCCCCCCCCC(=O)OC(C)C
[6]
  activation: -0.914% (inactive)
[2]
  outcome: inactive

## ClC1=C(Cl)[C@]2(Cl)[C@@H]3[C@@H]4C[C@@H]([C@H]5O[C@@H]45)[C@@H]3[C@@]1(Cl)C2(Cl)Cl
[1]
  activation: -15% (inactive)
[7]
  Potency: inactive
[2]
  outcome: inactive
[3]
  max response: 34.4%
[4]
  Potency: inactive
